Experimental data as given in PubChem BioAssay (EPA / NIEHS).
A structure can be active in one record and inactive in another. The source made the active and inactive calls. The calls were made as follows: active = hit-call score of the fitted dose curve at least 0.9, where 1 is the maximum; inactive = score below 0.9.

Columns and labels:
[1] = ATG_NFI_CIS: Attagene CIS-FACTORIAL HepG2 Assay for human Nuclear Factor I (NFI) (AID 2282989); conditions: HepG2 cis-regulatory reporter, NFI response element transcription; actives raise or lower the signal
Method in brief: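 Reporter transcription driven by endogenous transcription factors in HepG2 cells; 24 h treatment. Quantitation by labelled RT-PCR fragments on capillary electrophoresis, gain- or loss-of-signal relative to DMSO.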

[2] = target: Myc proto-oncogene protein (Homo sapiens) (UniProt P01106); experiment: ATG_Myc_CIS: Attagene CIS-FACTORIAL HepG2 Assay for human Myelocytomatosis (Myc) Proto-Oncogene Transcription Factor (AID 2282990); conditions: HepG2, Attagene cis-reporter transcription factor activity; actives raise or lower the signal
Chain of Myc proto-oncogene protein (Homo sapiens) (P01106 whole entry, looked up): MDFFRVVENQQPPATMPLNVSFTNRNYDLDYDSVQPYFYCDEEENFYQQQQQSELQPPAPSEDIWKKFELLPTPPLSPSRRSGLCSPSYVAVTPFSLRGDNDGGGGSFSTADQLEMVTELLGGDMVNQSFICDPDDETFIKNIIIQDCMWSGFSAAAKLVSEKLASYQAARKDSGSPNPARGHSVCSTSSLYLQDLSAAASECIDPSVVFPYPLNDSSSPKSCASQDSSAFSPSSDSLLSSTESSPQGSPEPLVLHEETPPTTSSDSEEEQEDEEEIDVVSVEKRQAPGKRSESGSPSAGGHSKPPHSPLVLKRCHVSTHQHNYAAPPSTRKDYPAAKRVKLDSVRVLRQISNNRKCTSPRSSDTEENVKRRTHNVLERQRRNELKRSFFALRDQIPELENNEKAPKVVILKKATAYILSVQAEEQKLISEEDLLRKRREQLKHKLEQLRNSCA
Method in brief: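 Multiplexed cis-reporter transcription in HepG2 cells after 24 h chemical treatment. Reporter mRNA measured by RT-PCR and capillary electrophoresis fluorescence; activity fitted bidirectionally against DMSO control.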

[3] = ATG_Oct_MLP_CIS: Attagene CIS-FACTORIAL HepG2 Assay for human Octamer-Binding Transcription Factor (Oct) (AID 2282993); conditions: HepG2 Attagene cis-factorial Oct reporter, mRNA; actives raise or lower the signal
Method in brief: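 Transfected HepG2 cells, 24 h treatment. Reporter mRNA quantified by RT-PCR–capillary electrophoresis; bidirectional fitting against DMSO.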

[4] = target: Cellular tumor antigen p53 (Homo sapiens) (UniProt P04637); experiment: ATG_p53_CIS: Attagene CIS-FACTORIAL HepG2 Assay for human p53 Transcription Factor (AID 2282994); conditions: HepG2 p53 cis-element reporter, Attagene mRNA; actives raise or lower the signal
Chain of Cellular tumor antigen p53 (Homo sapiens) (P04637 whole entry, looked up): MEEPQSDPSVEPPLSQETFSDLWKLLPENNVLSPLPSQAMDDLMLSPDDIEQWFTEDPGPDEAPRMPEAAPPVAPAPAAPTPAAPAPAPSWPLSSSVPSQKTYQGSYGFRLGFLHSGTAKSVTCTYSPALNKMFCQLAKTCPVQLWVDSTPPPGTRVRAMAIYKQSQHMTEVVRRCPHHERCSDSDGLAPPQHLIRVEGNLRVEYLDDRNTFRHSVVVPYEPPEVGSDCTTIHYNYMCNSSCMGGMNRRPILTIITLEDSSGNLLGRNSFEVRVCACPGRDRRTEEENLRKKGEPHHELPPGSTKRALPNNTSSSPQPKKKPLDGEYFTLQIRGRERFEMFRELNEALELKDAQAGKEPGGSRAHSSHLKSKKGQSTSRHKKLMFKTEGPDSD
Method in brief: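 HepG2, transient MRTU transfection (cis promoter elements, endogenous TFs); 24 h dosing; RNA isolation, RT-PCR, 6-FAM primer extension, HpaI digest, CE fluorescence; bidirectional fit vs DMSO.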

[5] = ATG_NRF2_ARE_CIS: Attagene CIS-FACTORIAL HepG2 Assay for human Nuclear Factor Erythroid 2 Related Factor 2 (NFR2) response to Antioxidant Response Elements (ARE) (AID 2282992); conditions: HepG2 Attagene ARE/NRF2 reporter, transcription factor activity; actives raise or lower the signal
Method in brief: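 Transient MRTU transfection of HepG2; 24 h compound exposure; TriZol RNA, RT with oligo(dT), PCR, 6-FAM primer extension, HpaI cut, CE. Bidirectional fit vs DMSO.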

[6] = BSK_3C_TissueFactor: BioMAP Diversity Plus: 3C Assay for Tissue Factor Biomarker Activity (AID 2282997); conditions: BioMAP 3C HUVEC, tissue factor biomarker readout; actives raise or lower the signal
Method in brief: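 HUVEC were treated 24 h, then surface tissue factor measured by ELISA and fitted bidirectionally against DMSO. Parallel SRB total-protein staining assessed overt cytotoxicity at the same time point.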

[7] = BSK_3C_uPAR: BioMAP Diversity Plus: 3C Assay for Urokinase-type plasminogen activator receptor (uPAR) Biomarker Activity (AID 2282998); conditions: BioMAP 3C HUVEC, uPAR biomarker ELISA; actives raise or lower the signal
Method in brief: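 Readout: ELISA for surface uPAR. System: human umbilical vein endothelial primary cells, 24 h after chemical exposure. Analysis: bidirectional fit, DMSO baseline.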

[8] = BSK_3C_VCAM1: BioMAP Diversity Plus: 3C Assay for Vascular cell adhesion molecule 1 (VCAM1) Biomarker Activity (AID 2282999); conditions: BioMAP 3C HUVEC, VCAM1 ELISA, cytokine-stimulated; actives raise or lower the signal
Method in brief: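 Human umbilical vein endothelial cells were dosed with compound for 24 h, after which cell-surface VCAM-1 was quantified by ELISA. Bidirectional curve fitting used DMSO as negative control and activity baseline.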

[9] = BSK_4H_Eotaxin3: BioMAP Diversity Plus: 4H Assay for Eotaxin 3 Biomarker Activity (AID 2283000); conditions: primary human endothelial cells (HUVEC); actives raise or lower the signal;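 as to outcome: CCL26 protein level quantified by ELISA in parallel with SRB cytotoxicity check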
Method in brief: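 Eotaxin-3 (CCL26) levels were measured by ELISA in HUVEC primary cultures 24 h post-dosing. Gain or loss of signal was fitted in both directions, with DMSO serving as baseline and negative control.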

For `CC1=NN(c2ccc(S(=O)(=O)O)cc2)C(=O)C1`, which outcome [1] is on record?
The outcome was “inactive”.

And the outcome [2]?
The outcome was “inactive”.

What about the outcome [3] of the same compound?
Its outcome is “inactive”.

What about the outcome [4] of the same compound?
The outcome was “inactive”.

Which outcome [1] does the source give for `CCOc1ccc(N=Nc2ccc(C=Cc3ccc(N=Nc4ccc(OCC)cc4)cc3S(=O)(=O)O)c(S(=O)(=O)O)c2)cc1` here?
The outcome was “inactive”.

What about the outcome [2] of the same compound?
The outcome was “inactive”.

What about the outcome [3] of the same compound?
The outcome was “inactive”.

And the outcome [4]?
Its outcome is “inactive”.

For `Nc1ccc(Cl)c([N+](=O)[O-])c1`, which outcome [1] is on record?
The outcome was “inactive”.

And the outcome [2]?
The outcome was “inactive”.

What about the outcome [5] of the same compound?
Its outcome is “inactive”.

And the outcome [3]?
Its outcome is “inactive”.

What about the outcome [4] of the same compound?
The outcome was “inactive”.

What does the source list for `CC(C)Nc1nc(N)nc(Cl)n1`?
outcome [1]: inactive; outcome [2]: inactive; outcome [5]: inactive; outcome [3]: inactive; outcome [4]: inactive

For `CC(C)OCCO`, which outcome [1] is on record?
The outcome was “inactive”.

What about the outcome [2] of the same compound?
Its outcome is “inactive”.

And the outcome [5]?
The outcome was “inactive”.

And the outcome [3]?
The outcome was “inactive”.

And the outcome [4]?
The outcome was “inactive”.

Which outcome [1] does the source give for `CC1CC(O)CC(C)(C)C1` (centres undefined) here?
The outcome was “inactive”.

What about the outcome [2] of the same compound?
The outcome was “inactive”.

What about the outcome [3] of the same compound?
Its outcome is “inactive”.

What about the outcome [4] of the same compound?
Its outcome is “inactive”.

With `CC/C=C\CCOC(=O)CC` as the compound, how does the outcome [1] read?
The outcome was “inactive”.

And the outcome [2]?
The outcome was “inactive”.

What about the outcome [3] of the same compound?
The outcome was “inactive”.

And the outcome [4]?
The outcome was “inactive”.

Which outcome [1] does the source give for `C=CC(C)(O)CCC=C(C)C` (centres undefined) here?
Its outcome is “inactive”.

And the outcome [2]?
The outcome was “inactive”.

And the outcome [5]?
The outcome was “inactive”.

And the outcome [3]?
The outcome was “inactive”.

And the outcome [6]?
Its outcome is “inactive”.

And the outcome [7]?
The outcome was “inactive”.

What about the outcome [8] of the same compound?
The outcome was “inactive”.

And the AC50 [9]?
Its AC50 is 0.149 µM (active).

And the outcome [9]?
The outcome was “inactive”.

With `C=CCN(CC=C)CC=C` as the compound, how does the outcome [1] read?
The outcome was “inactive”.

What about the outcome [2] of the same compound?
Its outcome is “inactive”.

And the outcome [3]?
The outcome was “inactive”.

With `Cc1cc(S(=O)(=O)O)ccc1N=Nc1c(O)ccc2ccccc12` as the compound, how does the outcome [1] read?
The outcome was “inactive”.

What about the outcome [2] of the same compound?
The outcome was “inactive”.

What about the outcome [5] of the same compound?
The outcome was “inactive”.

What about the outcome [3] of the same compound?
The outcome was “inactive”.

What about the outcome [4] of the same compound?
Its outcome is “inactive”.

Which results are given for `C=C(C)C(=O)OCCOC1CC2CC1C1C=CCC21` (centres undefined)?
outcome [1]: inactive; outcome [2]: inactive; outcome [3]: inactive; outcome [4]: inactive

With `O=C(CC(=O)c1ccccc1)c1ccccc1` as the compound, how does the AC50 [1] read?
Its AC50 is 100 µM (active).

What about the AC50 [2] of the same compound?
The AC50 was 100 µM (active).

And the AC50 [5]?
Its AC50 is 3.43 µM (active).

And the AC50 [3]?
Its AC50 is 59 µM (active).

And the outcome [4]?
The outcome was “inactive”.

Which results are given for `CC(=O)c1c(C)c([N+](=O)[O-])c(C(C)(C)C)c([N+](=O)[O-])c1C`?
outcome [1]: inactive; outcome [2]: inactive; outcome [5]: inactive; outcome [3]: inactive; outcome [4]: inactive; outcome [6]: inactive; outcome [7]: inactive; outcome [8]: inactive; outcome [9]: inactive

With `COC(C)(C)CCO` as the compound, how does the outcome [1] read?
Its outcome is “inactive”.

What about the outcome [2] of the same compound?
The outcome was “inactive”.

What about the outcome [5] of the same compound?
The outcome was “inactive”.

What about the outcome [3] of the same compound?
The outcome was “inactive”.

And the outcome [4]?
Its outcome is “inactive”.

With `CCC(=O)OCCOc1ccccc1` as the compound, how does the outcome [1] read?
Its outcome is “inactive”.

What about the outcome [2] of the same compound?
Its outcome is “inactive”.

And the outcome [3]?
Its outcome is “inactive”.

For `CCCCCCOC(=O)C(C)C`, which outcome [1] is on record?
Its outcome is “inactive”.

What about the outcome [2] of the same compound?
Its outcome is “inactive”.

And the outcome [5]?
Its outcome is “inactive”.

What about the outcome [3] of the same compound?
The outcome was “inactive”.

And the outcome [4]?
Its outcome is “inactive”.
